Measurements taken from PubChem BioAssay (EPA / NIEHS).
Inconclusive results are not listed. Active and inactive are the calls of the source. How the source made its calls: active means hit-call score of the fitted dose curve at least 0.9, where 1 is the maximum; inconclusive means response in the unintended direction; inactive means score below 0.9.

Biological target: human Retinoid X Receptor beta (RXRb), RXRB (gene 6257) (UniProt P28702)
Assay: ATG_RXRb_TRANS: Attagene TRANS-FACTORIAL HepG2 Assay for human Retinoid X Receptor beta (RXRb) (AID 2283013)
Experimental: ATG_TRANS is a cell-based, multiplexed-readout assay that uses HepG2, a human liver cell line, with measurements taken at 24 hours after chemical dosing in a 24-well plate.ATG_RXRb_TRANS is one of 30 assay component(s) measured or calculated from the ATG_TRANS assay. It is designed to make measurements of mRNA induction, a form of inducible reporter, as detected with fluorescence intensity signals by Reverse transcription polymerase chain reaction (RT-PCR) and Capillary electrophoresis technology.Data from the assay component ATG_RXRb_TRANS was analyzed into 1 assay endpoint. This assay endpoint, ATG_RXRb_TRANS, was analyzed in the positive analysis fitting direction relative to DMSO as the negative control and baseline of activity. Using a type of inducible reporter, measures of mRNA for gain-of-signal activity can be used to understand the reporter gene at the transcription factor-level as they relate to the gene RXRB. Furthermore, this assay endpoint can be referred to as a primary readout, because this assay has produced multiple assay endpoints where this one serves a reporter gene function. To generalize the intended target to other relatable targets, this assay endpoint is annotated to the nuclear receptor intended target family, where the subfamily is non-steroidal.
Human liver HepG2 cells are transiently transfected with multiple reporter transcription units (MRTUs) in 6-well plates using FuGene 6 reagent (Roche; 3 ml FuGene/1 mg DNA). The MRTU constructs are regulated by a cis-regulating element (promoter). […] A major difference between the CIS and TRANS system is that in CIS activities of endogenous TFs are measured, whereas the TRANS assay evaluates changes in activities of exogenous, chimeric NR-Gal4 proteins. […] At the end of 24 hour incubation, total RNA was isolated using TriZol reagent (Invitrogen). The isolated RNA is then reverse-transcribed using oligo(dT) primer and Mo-MLV reverse transcriptase (Invitrogen) with DNAse I (Ambion) treatment for 30 min. The one-tenth of the produced cDNA was amplified by PCR using Taq DNA polymerase (Invitrogen) and two reporter sequence-specific primers. The PCR products were fluorescently labeled by primer extension with 6-arboxyfluorescein (6-FAM) 5'-labeled reporter sequence-specific primer (2 min at 95 C, 20 s at 68 C and 10 min at 72 C) and these products were digested with 5U of HpaI (New England Biolabs) for 2h at 37 C. The fragments were purified using Qiaquick PCR columns (Qiagen), analyzed on an ABI 3130xL genetic analyzer (Applied Biosystems) with peak positions identified by using a set of X-rhodamine (ROX)-labeled MapMarker1000 molecular weight standards (BioVentures). The raw capillary electrophoresis data was processed using Attagraph software (Attagene).

human Retinoid X Receptor beta (RXRb), RXRB (gene 6257), sequence (P28702 whole entry, looked up): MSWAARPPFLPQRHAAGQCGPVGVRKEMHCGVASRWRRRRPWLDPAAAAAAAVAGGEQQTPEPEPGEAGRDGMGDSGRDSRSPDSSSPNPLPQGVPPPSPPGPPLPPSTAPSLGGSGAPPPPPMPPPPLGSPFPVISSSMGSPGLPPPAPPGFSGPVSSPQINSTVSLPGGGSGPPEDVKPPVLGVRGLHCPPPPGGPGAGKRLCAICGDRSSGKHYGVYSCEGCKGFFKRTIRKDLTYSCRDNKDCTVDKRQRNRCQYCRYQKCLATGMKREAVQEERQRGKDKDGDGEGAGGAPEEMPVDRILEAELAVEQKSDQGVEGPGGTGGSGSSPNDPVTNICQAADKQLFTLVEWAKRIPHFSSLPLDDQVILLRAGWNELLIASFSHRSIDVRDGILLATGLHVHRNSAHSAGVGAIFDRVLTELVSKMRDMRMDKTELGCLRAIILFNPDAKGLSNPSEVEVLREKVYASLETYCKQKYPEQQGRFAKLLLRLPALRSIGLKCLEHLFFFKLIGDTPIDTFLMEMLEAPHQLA

Row | Compound | outcome | AC50
1 | O=S(=O)(OCC(F)(F)F)C(F)(F)C(F)(F)C(F)(F)C(F)(F)F | inactive | –
2 | C=C(C)CCCC | inactive | –
3 | COCCOCCC[Si](C)(O[Si](C)(C)C)O[Si](C)(C)C | – | 33.4 µM (active)
4 | COc1ccccc1C=O | inactive | –
5 | CCN(CC)c1ccc(C=O)cc1 | inactive | –
6 | F[Si-2](F)(F)(F)(F)F | inactive | –
7 | OCCCC(F)(F)C(F)(F)C(F)(F)C(F)(F)C(F)(F)C(F)(F)C(F)(F)C(F)(F)F | – | 2.86 µM (active)
8 | CCCCCCCC/C=C\CCCCCCCC(=O)N(C)CC(=O)O | inactive | –
9 | Cc1cc(=O)[nH]c(C(C)C)n1 | inactive | –
10 | C=CC(=O)OCC(F)(F)C(F)(F)C(F)(F)C(F)(F)C(F)(F)C(F)(F)C(F)(F)C(F)F | inactive | –
11 | CCOC(=O)CCC(C)=O | inactive | –
12 | Cc1ccc(S(=O)(=O)C(I)I)cc1 | inactive | –
13 | O=C(c1ccccc1)c1ccc(Cl)cc1 | – | 68.7 µM (active)
14 | CCC/C=C/CO | inactive | –
15 | O=C(O)CCC(F)(F)C(F)(F)C(F)(F)C(F)(F)C(F)(F)C(F)(F)C(F)(F)F | – | 41.3 µM (active)
16 | CC(C)Nc1ccc(NC(C)C)c2c1C(=O)c1ccccc1C2=O | inactive | –
17 | CC(C)CCCC(C)CCO (stereo not given) | inactive | –
18 | O=C(Cl)C(F)(F)C(F)(F)C(F)(F)C(F)(F)C(F)(F)C(F)(F)C(F)(F)F | – | 34.6 µM (active)
19 | O=C(O)C(F)(F)C(F)(F)C(F)(F)C(F)(F)C(F)(F)C(F)(F)C(F)F | inactive | –
20 | CCC(=O)OC(C)c1ccccc1 (stereo not given) | inactive | –

Row | Compound | outcome | AC50
21 | O=S(=O)(Cl)C(F)(F)C(F)(F)C(F)(F)C(F)(F)C(F)(F)C(F)(F)C(F)(F)C(F)(F)F | inactive | –
22 | Cc1cccc(C)n1 | inactive | –
23 | OCC1CCCO1 (stereo not given) | inactive | –
24 | CCn1c2ccccc2c2ccccc21 | – | 13.3 µM (active)
25 | O=C1C=CC(=O)N1c1ccc(Cc2ccc(N3C(=O)C=CC3=O)cc2)cc1 | inactive | –
26 | O=C(O)C(F)(F)C(F)(F)C(F)(F)OC(F)(C(F)(F)F)C(F)(F)F | inactive | –
27 | Cc1cc(C)c(O)c(C(C)(C)C)c1 | – | 28.9 µM (active)
28 | C=CC(=O)OCCC(F)(F)C(F)(F)C(F)(F)C(F)(F)F | inactive | –
29 | C=C(C)C(=O)OCC(F)(F)C(F)(F)C(F)(F)C(F)F | inactive | –
30 | CCN(CC)c1ccc(N=Nc2ccccc2)cc1 | inactive | –
31 | OCCCc1cccnc1 | inactive | –
32 | CCc1cccc(C)c1N(C(=O)C(=O)O)C(C)COC (stereo not given) | inactive | –
33 | OCCCCl | inactive | –
34 | CO[Si](C)(CCC(F)(F)C(F)(F)C(F)(F)C(F)(F)C(F)(F)C(F)(F)F)OC | inactive | –
35 | NC(=O)C(F)(F)C(F)(F)C(F)(F)C(F)F | inactive | –
36 | OCCC(O)CO (stereo not given) | inactive | –
37 | O=C(O)CCC(F)(F)C(F)(F)C(F)(F)F | inactive | –
38 | Cc1cc(O)c(C(C)(C)C)cc1C(C)(C)C | – | 2.58 µM (active)
39 | CCCCOC(=O)C(C)O (stereo not given) | inactive | –
40 | CC(C)CC=C(C=O)c1ccccc1 | inactive | –
